# According to the supplement of paper PMC12282887:
# ± gives the standard deviation of the averaged measurements.
# Columns and labels:
# Assay in all cases: promoter activity interaction Z-score (Lux/OD deviation from empty-vector control); higher = stronger promoter induction by the compound
# [1] = tested on: E. coli BW25113 acrABp lux reporter
# Method in brief: (§1)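 E. coli BW25113, as wild type or one of three single-gene deletion strains, carried low-copy luxCDABE promoter reporters and grew in 40 µl LB Lennox in 384-well plates at 37°C, with OD600 and luminescence read every 30 min for 12 h. Each compound was run at four 1:2 dilutions in biological duplicates, integration spanned 0–8 h for wild type and 1–9 h for deletion strains, and wells under 10% of the median growth value were dropped. The score is the Z-transformed residual of growth-normalised luminescence fitted against a control.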
# [2] = tested on: E. coli BW25113 marRABp lux reporter
# Method in brief: as §1
# [3] = tested on: E. coli BW25113 micFp lux reporter
# Method in brief: as §1
# [4] = tested on: E. coli BW25113 ompFp lux reporter
# Method in brief: as §1
# [5] = tested on: E. coli BW25113 robp lux reporter
# Method in brief: as §1
# [6] = tested on: E. coli BW25113 soxSp lux reporter
# Method in brief: as §1
# [7] = tested on: E. coli BW25113 tolCp lux reporter
# Method in brief: as §1
# [8] = 0.53 µg/ml, genetic background: wild type
# [9] = 0.53 µg/ml, genetic background: ΔmarA
# [10] = 0.53 µg/ml, genetic background: Δrob
# [11] = 0.53 µg/ml, genetic background: ΔsoxS
# [12] = 1.1 µg/ml, genetic background: wild type
# [13] = 1.1 µg/ml, genetic background: ΔmarA
# [14] = 1.1 µg/ml, genetic background: Δrob
# [15] = 1.1 µg/ml, genetic background: ΔsoxS
# [16] = 2.1 µg/ml, genetic background: wild type
# [17] = 2.1 µg/ml, genetic background: ΔmarA
# [18] = 2.1 µg/ml, genetic background: Δrob
# [19] = 2.1 µg/ml, genetic background: ΔsoxS
# [20] = 4.2 µg/ml, genetic background: wild type
# [21] = 4.2 µg/ml, genetic background: ΔmarA
# [22] = 4.2 µg/ml, genetic background: Δrob
# [23] = 4.2 µg/ml, genetic background: ΔsoxS
compound,measurement,setting,value
Cc1onc(-c2ccccc2)c1C(=O)N[C@@H]1C(=O)N2[C@@H]1SC(C)(C)[C@@H]2C(=O)O [Oxacillin],promoter activity interaction Z-score,[1]; [8],0.053 ± 0.18
same,promoter activity interaction Z-score,[1]; [9],-0.268 ± 0.44
same,promoter activity interaction Z-score,[1]; [10],-0.0793 ± 0.23
same,promoter activity interaction Z-score,[1]; [11],-0.33 ± 0.59
same,promoter activity interaction Z-score,[1]; [12],0.196 ± 0.12
same,promoter activity interaction Z-score,[1]; [13],1.12 ± 0.86
same,promoter activity interaction Z-score,[1]; [14],0.498 ± 0.18
same,promoter activity interaction Z-score,[1]; [15],-0.172 ± 0.078
same,promoter activity interaction Z-score,[1]; [16],0.0571 ± 0.33
same,promoter activity interaction Z-score,[1]; [17],0.268 ± 0.39
same,promoter activity interaction Z-score,[1]; [18],-0.074 ± 0.13
same,promoter activity interaction Z-score,[1]; [19],0.181 ± 0.15
same,promoter activity interaction Z-score,[1]; [20],0.273 ± 0.22
same,promoter activity interaction Z-score,[1]; [21],0.585 ± 0.21
same,promoter activity interaction Z-score,[1]; [22],0.529 ± 0.22
same,promoter activity interaction Z-score,[1]; [23],0.643 ± 0.31
same,promoter activity interaction Z-score,[2]; [8],-0.0416 ± 0.14
same,promoter activity interaction Z-score,[2]; [9],-0.145 ± 0.48
same,promoter activity interaction Z-score,[2]; [10],-0.0895 ± 0.14
same,promoter activity interaction Z-score,[2]; [11],0.143 ± 0.032
same,promoter activity interaction Z-score,[2]; [12],0.221 ± 0.0058
same,promoter activity interaction Z-score,[2]; [13],0.189 ± 0.3
same,promoter activity interaction Z-score,[2]; [14],0.0302 ± 0.28
same,promoter activity interaction Z-score,[2]; [15],0.214 ± 0.17
same,promoter activity interaction Z-score,[2]; [16],-0.151 ± 0.12
same,promoter activity interaction Z-score,[2]; [17],-0.0728 ± 0.16
same,promoter activity interaction Z-score,[2]; [18],0.0223 ± 0.02
same,promoter activity interaction Z-score,[2]; [19],0.133 ± 0.06
same,promoter activity interaction Z-score,[2]; [20],0.0879 ± 0.03
same,promoter activity interaction Z-score,[2]; [21],0.194 ± 0.076
same,promoter activity interaction Z-score,[2]; [22],-0.03 ± 0.043
same,promoter activity interaction Z-score,[2]; [23],0.211 ± 0.2
same,promoter activity interaction Z-score,[3]; [8],-0.0698 ± 0.15
same,promoter activity interaction Z-score,[3]; [9],-0.00609 ± 0.034
same,promoter activity interaction Z-score,[3]; [10],0.0977 ± 0.018
same,promoter activity interaction Z-score,[3]; [11],-0.311 ± 0.1
same,promoter activity interaction Z-score,[3]; [12],0.087 ± 0.12
same,promoter activity interaction Z-score,[3]; [13],0.0472 ± 0.028
same,promoter activity interaction Z-score,[3]; [14],-0.0746 ± 0.027
same,promoter activity interaction Z-score,[3]; [15],-0.46 ± 0.051
same,promoter activity interaction Z-score,[3]; [16],-0.222 ± 0.18
same,promoter activity interaction Z-score,[3]; [17],-0.0625 ± 0.059
same,promoter activity interaction Z-score,[3]; [18],-0.00193 ± 0.23
same,promoter activity interaction Z-score,[3]; [19],-0.245 ± 0.077
same,promoter activity interaction Z-score,[3]; [20],-0.192 ± 0.041
same,promoter activity interaction Z-score,[3]; [21],-0.163 ± 0.035
same,promoter activity interaction Z-score,[3]; [22],-0.112 ± 0.052
same,promoter activity interaction Z-score,[3]; [23],-0.2749 ± 0.002
same,promoter activity interaction Z-score,[4]; [8],0.23 ± 0.46
same,promoter activity interaction Z-score,[4]; [9],-0.204 ± 0.21
same,promoter activity interaction Z-score,[4]; [10],0.703 ± 0.91
same,promoter activity interaction Z-score,[4]; [11],0.0892 ± 0.53
same,promoter activity interaction Z-score,[4]; [12],0.678 ± 0.061
same,promoter activity interaction Z-score,[4]; [13],0.797 ± 0.28
same,promoter activity interaction Z-score,[4]; [14],1.14 ± 0.72
same,promoter activity interaction Z-score,[4]; [15],-0.107 ± 0.53
same,promoter activity interaction Z-score,[4]; [16],0.461 ± 0.27
same,promoter activity interaction Z-score,[4]; [17],0.0383 ± 0.29
same,promoter activity interaction Z-score,[4]; [18],0.0292 ± 0.36
same,promoter activity interaction Z-score,[4]; [19],0.0474 ± 0.046
same,promoter activity interaction Z-score,[4]; [20],1.42 ± 0.14
same,promoter activity interaction Z-score,[4]; [21],1.05 ± 0.48
same,promoter activity interaction Z-score,[4]; [22],0.898 ± 0.69
same,promoter activity interaction Z-score,[4]; [23],0.846 ± 0.19
same,promoter activity interaction Z-score,[5]; [8],0.088 ± 0.58
same,promoter activity interaction Z-score,[5]; [9],-0.319 ± 0.36
same,promoter activity interaction Z-score,[5]; [10],0.652 ± 0.036
same,promoter activity interaction Z-score,[5]; [11],0.106 ± 0.47
same,promoter activity interaction Z-score,[5]; [12],0.612 ± 0.26
same,promoter activity interaction Z-score,[5]; [13],0.925 ± 0.46
same,promoter activity interaction Z-score,[5]; [14],0.609 ± 0.17
same,promoter activity interaction Z-score,[5]; [15],0.778 ± 0.55
same,promoter activity interaction Z-score,[5]; [16],0.467 ± 0.023
same,promoter activity interaction Z-score,[5]; [17],-0.206 ± 0.25
same,promoter activity interaction Z-score,[5]; [18],0.275 ± 0.38
same,promoter activity interaction Z-score,[5]; [19],0.757 ± 0.4
same,promoter activity interaction Z-score,[5]; [20],0.385 ± 0.34
same,promoter activity interaction Z-score,[5]; [21],1.01 ± 0.081
same,promoter activity interaction Z-score,[5]; [22],0.222 ± 0.11
same,promoter activity interaction Z-score,[5]; [23],1.08 ± 0.62
same,promoter activity interaction Z-score,[6]; [8],-0.0338 ± 0.24
same,promoter activity interaction Z-score,[6]; [9],-0.139 ± 0.028
same,promoter activity interaction Z-score,[6]; [10],-0.137 ± 0.026
same,promoter activity interaction Z-score,[6]; [11],0.0469 ± 0.46
same,promoter activity interaction Z-score,[6]; [12],0.0426 ± 0.12
same,promoter activity interaction Z-score,[6]; [13],0.0745 ± 0.03
same,promoter activity interaction Z-score,[6]; [14],-0.157 ± 0.17
same,promoter activity interaction Z-score,[6]; [15],-0.0373 ± 0.73
same,promoter activity interaction Z-score,[6]; [16],0.0115 ± 0.12
same,promoter activity interaction Z-score,[6]; [17],-0.148 ± 0.13
same,promoter activity interaction Z-score,[6]; [18],-0.0916 ± 0.13
same,promoter activity interaction Z-score,[6]; [19],0.0598 ± 0.27
same,promoter activity interaction Z-score,[6]; [20],-0.0461 ± 0.098
same,promoter activity interaction Z-score,[6]; [21],-0.0772 ± 0.096
same,promoter activity interaction Z-score,[6]; [22],-0.0369 ± 0.08
same,promoter activity interaction Z-score,[6]; [23],0.0279 ± 0.51
same,promoter activity interaction Z-score,[7]; [8],-0.367 ± 0.24
same,promoter activity interaction Z-score,[7]; [9],-0.79 ± 0.24
same,promoter activity interaction Z-score,[7]; [10],-0.414 ± 0.28
same,promoter activity interaction Z-score,[7]; [11],-0.864 ± 0.42
same,promoter activity interaction Z-score,[7]; [12],0.453 ± 0.31
same,promoter activity interaction Z-score,[7]; [13],0.956 ± 0.37
same,promoter activity interaction Z-score,[7]; [14],0.349 ± 0.2
same,promoter activity interaction Z-score,[7]; [15],-0.174 ± 0.0082
same,promoter activity interaction Z-score,[7]; [16],-0.798 ± 0.98
same,promoter activity interaction Z-score,[7]; [17],-0.615 ± 0.57
same,promoter activity interaction Z-score,[7]; [18],-0.016 ± 0.46
same,promoter activity interaction Z-score,[7]; [19],-0.0987 ± 0.39
same,promoter activity interaction Z-score,[7]; [20],-0.558 ± 0.11
same,promoter activity interaction Z-score,[7]; [21],-0.589 ± 0.39
same,promoter activity interaction Z-score,[7]; [22],-0.155 ± 0.7
same,promoter activity interaction Z-score,[7]; [23],-0.224 ± 1.2
